The sample as a whole holds a higher share of hits than the screen did.
Shiga inhibitor – Shiga toxin inhibition; Vero cells, Shiga toxin protein synthesis inhibition reporter; AID 2315; inhibition, % at 38.7 µM; 9.2% of 290,000 active; in the data active means inhibition mostly above about 28%, no sharp cut-off; inactive means mostly below about 43%
CHX counter – counter-screen for Shiga toxin inhibitors: cycloheximide protein synthesis inhibition; cell reporter, cycloheximide protein synthesis inhibition counterscreen; max response, %; 12% of 300,000 active; AID 2314; in the data active means max response mostly above about 13%, no sharp cut-off; inactive means mostly below about 14%; further: read at 38.3 µM for the half of the compounds with a filed dose
MARV entry inh – blocks Marburg virus binding to or entry into cells. Marburg virus pseudotyped entry inhibition, cell reporter. Potency, µM (highest dose often 37.8 µM), hits mostly inhibitors. 1.8% of 300,000 active; calls by dose curve; tested in HEK293 cells
AMA1 RON2 block – AMA1-RON2 (P. falciparum) interaction inhibition; 0.2% of 360,000 active; AID 720542; AlphaScreen AMA1-biotinylated RON2 peptide binding; Potency, µM (top dose mostly 58.2 µM), usual class: inhibitors; further: nearly all actives have a fitted effect of over 45% in size
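AMA1 (3D7) with his tag at 25 nM final met compounds first, then biotinylated RON2 peptide at 25 nM; detection used donor plus acceptor beads, 10 µg/mL apiece, read by AlphaScreen after 30 min at room temperature.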
LASV entry inh – inhibitors of Lassa virus binding or cell entry | Lassa virus pseudotype entry inhibition, cell reporter | Potency, µM (series often up to 37.9 µM), hits mostly inhibitors | 1.2% of 300,000 active | AID 540256; calls by dose curve; tested in HEK293 cells; further: nearly all actives have a fitted effect of over 50% in size
HeLa G2M arrest – causes HeLa cells to arrest in G2/M phase; shares compounds with MARV entry inh; HeLa cell cycle G2/M arrest, Hoechst DNA content imaging; Potency, µM, most hits filed as inhibitors; 60% of 25 active; AID 2441
WI-38 tox – WI-38 cytotoxicity of perinucleolar compartment inhibitors; shares compounds with MARV entry inh; WI-38 normal lung fibroblasts, ATPLite luminescence ATP viability, 24 h; Potency, µM (doses to about 46.1 µM), actives largely listed as inhibitors; 120 tested, under 10 active; AID 2729
PNC assembly inh – confirmation of perinucleolar compartment assembly inhibitors. shares compounds with MARV entry inh. AID 2730. Potency, µM (highest dose often 46.1 µM), hits mostly inhibitors. PC3M PTB-GFP, PNC prevalence imaging, 16 h. 50% of 120 active
PC3M caspase – activates caspase 3/7 in PC3M cells in PNC counter-screen; shares compounds with MARV entry inh; PC3M-GFP caspase 3/7 activation, luminescence, 24 h; activity change, positive = activation, % at 46.1 µM; 120 tested, under 10 active; AID 2731
A number is an active result. Unless noted, the call rests on the fitted dose curve; in most records, active means well fitted curve in the direction sought with a large enough effect; inconclusive means small, poorly fitted or top-dose-only effect, or another doubt; inactive means no such curve, though single readings can be large; an effect the other way counts as inactive or inconclusive.

CN(C)S(=O)(=O)c1ccc2c(c1)/C(=C/c1cc3c([nH]1)CCCC3)C(=O)N2 was read as MARV entry inh inconclusive, AMA1 RON2 block inactive, LASV entry inh inconclusive and HeLa G2M arrest inconclusive.
`CCc1ccc(C(=O)NNC(=O)c2ccc3c(=O)n4c(nc3c2)CCC4)cc1` gave Shiga inhibitor inactive, CHX counter inactive, MARV entry inh inactive, AMA1 RON2 block inactive and LASV entry inh inactive.
For CC1CCN(C(=O)c2cc(-c3ccc(Br)cc3)on2)CC1 the results were MARV entry inh inconclusive and LASV entry inh inactive.
For Cc1ccc(/C=N/NC(=O)Cn2nnc(N)n2)cc1 the results were Shiga inhibitor inactive, CHX counter inactive and AMA1 RON2 block inactive.
CCOc1cccc2cc(-c3csc(NC(=O)CCC(=O)N4CCC(C)CC4)n3)c(=O)oc12 was read as Shiga inhibitor inactive, CHX counter inactive, MARV entry inh inactive, AMA1 RON2 block inactive and LASV entry inh inconclusive.
Screening COC(=O)c1cccc(Cn2nnc3ccccc3c2=O)c1 returned Shiga inhibitor inactive, CHX counter inactive, MARV entry inh inactive, AMA1 RON2 block inactive and LASV entry inh inactive.
For O=C(NNC(=O)c1ccncc1)Nc1cccc(C(F)(F)F)c1 the results were Shiga inhibitor inactive, CHX counter inactive and AMA1 RON2 block inactive.
`Cc1oc(-c2ccccc2Cl)nc1CSCC(=O)N1CCCC1` gave Shiga inhibitor inactive, CHX counter inactive, MARV entry inh inconclusive, AMA1 RON2 block inactive, LASV entry inh 0.65µM, WI-38 tox inactive, PNC assembly inh 4µM and PC3M caspase inactive.
For O=C1C(=O)c2ccc(-c3ccccc3)cc2-c2ccccc21 the results were Shiga inhibitor inactive, CHX counter inactive, MARV entry inh 5.8µM, AMA1 RON2 block inactive, LASV entry inh inconclusive, WI-38 tox inconclusive, PNC assembly inh 22µM and PC3M caspase inconclusive.
`CCc1ccc(S(=O)(=O)/N=C2/C=C(Sc3ncn[nH]3)C(=O)c3ccccc32)cc1` gave Shiga inhibitor 49, CHX counter 19, MARV entry inh inconclusive, AMA1 RON2 block inactive, LASV entry inh 13µM, WI-38 tox inconclusive, PNC assembly inh 28µM and PC3M caspase inactive.
`COc1ccc(S(=O)(=O)N2CCCCC2)cc1NC(=O)C1CC1C` (centres undefined) gave AMA1 RON2 block inactive.
For Cc1nc(NC(=O)CSc2nnc(C3CC3)n2C)sc1C the results were Shiga inhibitor inactive, CHX counter inactive, MARV entry inh inactive and AMA1 RON2 block inactive.
N#Cc1ccc(CN2CCN(C(=O)c3cc(C4CC4)nn3-c3ccccc3)CC2)cc1 was read as AMA1 RON2 block inactive.
Screening COCOCCn1cc(CN2CCS(=O)(=O)N(Cc3ccc(-c4ccc(Cl)c(Cl)c4)cc3)C(C(C)C)C2=O)nn1 (centres undefined) returned AMA1 RON2 block inactive and LASV entry inh inconclusive.
Screening Nc1cccc(-c2nc3ccc(N)cc3s2)c1 returned Shiga inhibitor inactive, CHX counter 21, MARV entry inh 11µM, AMA1 RON2 block inactive, LASV entry inh inconclusive, WI-38 tox 28µM, PNC assembly inh 5µM and PC3M caspase inactive.
Screening Fc1ccc(-c2nnc(Cc3nnc(-c4ccc(F)cc4)o3)o2)cc1 returned Shiga inhibitor inactive, CHX counter inactive, MARV entry inh inactive, AMA1 RON2 block inactive and LASV entry inh inactive.
For CCCSc1cc(N2CCN(C)CC2)nc(-c2ccc(OC)cc2)n1 the results were Shiga inhibitor inactive, CHX counter inactive, MARV entry inh inconclusive, AMA1 RON2 block inactive, LASV entry inh inconclusive, WI-38 tox inactive, PNC assembly inh inconclusive and PC3M caspase inactive.
For Cc1ccc(OCCn2cc(C(=S)N3CCCC3)c3ccccc32)cc1C the results were Shiga inhibitor inactive, CHX counter inactive, MARV entry inh 3.2µM, AMA1 RON2 block inactive, LASV entry inh 2.8µM, WI-38 tox inactive, PNC assembly inh 7.9µM and PC3M caspase inactive.
For CCCCN(C)C(=O)c1ccc(Nc2nc(C(N)COCc3ccccc3)cs2)nc1 (centres undefined) the results were AMA1 RON2 block inactive.
CCCNC1=C(N(C(C)=O)c2cccc(F)c2)C(=O)c2ccccc2C1=O was read as Shiga inhibitor inactive, CHX counter inactive, MARV entry inh inconclusive, AMA1 RON2 block inactive, LASV entry inh inconclusive, WI-38 tox inactive, PNC assembly inh inconclusive and PC3M caspase inconclusive.
C[C@H](N)C(=O)NCC(=O)N[C@H]1CSSC[C@@H](C(=O)O)NC(=O)[C@H](CO)NC(=O)[C@H]([C@@H](C)O)NC(=O)[C@H](Cc2ccccc2)NC(=O)[C@H]([C@@H](C)O)NC(=O)[C@H](CCCCN)NC(=O)[C@@H](Cc2c[nH]c3ccccc23)NC(=O)[C@H](Cc2ccccc2)NC(=O)[C@H](Cc2ccccc2)NC(=O)[C@H](CC(N)=O)NC(=O)[C@H](CCCCN)NC1=O was read as Shiga inhibitor inactive and CHX counter inactive.
`CC/C(=C(\c1ccccc1)c1ccc(OCCN(C)C)cc1)c1ccccc1` gave MARV entry inh 3.5µM, AMA1 RON2 block inconclusive and HeLa G2M arrest inconclusive.
C#CCOCCOCCOCCNc1nc(N2CCN(C(=O)C([C@@H](C)CC)n3cc(C(N)Cc4ccc(O)cc4)nn3)CC2)nc(N2CCN(C(=O)[C@H](CCC(=O)O)n3cc(C(N)Cc4ccc(O)cc4)nn3)CC2)n1 (some centres undefined) was read as Shiga inhibitor inactive, CHX counter inactive and AMA1 RON2 block inactive.
For Nc1ccc2c(c1)C(=O)C(=O)c1ccccc1-2 the results were Shiga inhibitor inactive, CHX counter inactive, MARV entry inh 5.6µM, AMA1 RON2 block inactive, LASV entry inh inconclusive, WI-38 tox 28µM, PNC assembly inh 20µM and PC3M caspase inactive.
CCC(=NCc1cc(OC)cc(OC)c1)c1c(O)n(C)c(=O)n(C)c1=O was read as Shiga inhibitor inactive, CHX counter inactive, MARV entry inh 21µM, AMA1 RON2 block inactive, LASV entry inh inconclusive, WI-38 tox inactive, PNC assembly inh inconclusive and PC3M caspase inactive.
Screening O=C(NNC(=O)C1CC=CCC1C(=O)O)c1cccs1 (centres undefined) returned Shiga inhibitor inactive, CHX counter inactive, MARV entry inh inactive, AMA1 RON2 block inactive and LASV entry inh inactive.
For O=S(=O)(Nc1cc(Sc2cccc3cccnc23)c(O)c2ccccc12)c1ccc(F)cc1 the results were Shiga inhibitor active, CHX counter 24, MARV entry inh 6.5µM, AMA1 RON2 block inactive, LASV entry inh 11µM, WI-38 tox inconclusive, PNC assembly inh inconclusive and PC3M caspase inconclusive.
`CCN(CC)c1ccc(N=Cc2ccccc2[N+](=O)[O-])cc1` gave Shiga inhibitor inactive, CHX counter inactive, MARV entry inh inconclusive, AMA1 RON2 block 18µM, LASV entry inh inconclusive, WI-38 tox inactive, PNC assembly inh inactive and PC3M caspase inactive.
Screening CCCN(CCC)C(=O)CSc1nnc2cc(C)c3ccccc3n12 returned MARV entry inh inactive and LASV entry inh inactive.
Screening CC(=O)c1ccc(-n2c(SCC(=O)c3c[nH]c4ccccc34)nc3ccccc3c2=O)cc1 returned Shiga inhibitor inactive, CHX counter inactive, MARV entry inh inactive, AMA1 RON2 block inactive, WI-38 tox inactive, PNC assembly inh inactive and PC3M caspase inactive.

Screening results (PubChem BioAssay)
